For 29 molecules, z-score results are on record in PubChem BioAssay.

Molecules are shown by their SMILES.

The test can be described thus: A549 cell viability effects, profiling panel, calcein-AM fluorescence, 48 h, basal (AID 1162). Note: test concentration not given here. Particulars: higher = more signal.
With `CO[C@H]1COC(=O)[C@@H]2CCCN2C(=O)CC=C[C@@H](C)[C@H](OC)COC(=O)CC=C[C@@H]1C`, the z-score was 0.346.

On to `CC(C)CON=C1C[C@@H](O)[C@@H](O)[C@@H]2[C@@H]3C(=O)N([C@@H](C)c4ccccc4)C(=O)[C@@H]3CC[C@H]12`, for which the z-score is 0.58.

`O=C1[C@H]2[C@H]3[C@H](O)[C@H](O)CC(=NOC[C@@H](O)COCc4ccco4)[C@@H]3CC[C@H]2C(=O)N1c1ccc(F)cc1F`: the z-score was -0.2.

In the case of `CO[C@@H]1COC(=O)CCC[C@@H](C)[C@H](OC)COC(=O)CCC[C@H]1C`, the z-score is -0.378.

In the case of `C=CC[C@@H]1C=C[C@H](ON=C[C@@H](OC)[C@H](C)C=CCC(=O)OC)[C@@H](CO)O1`, the z-score is 0.812.

Regarding `CCCC[C@@H](O)C1=C(C)C[C@H]2C(=O)N(Cc3ccccc3)C(=O)[C@H]2[C@H]1CO`, the z-score was 0.35.

With `CC(CCN1CCc2nc(-c3ccccc3)c(-c3ccccc3)cc2C1)=NO[C@H](C)c1cn([C@@H]2COC[C@H]2O)nn1`, the z-score was 1.9.

`CC(C)[C@H](NC(=O)OC(C)(C)C)[C@@H](O)CC(=O)OC(C)(C)C`: the z-score was 0.403.

Take `CCOC(=O)C[C@H]1[C@H](OC(=O)c2ccc(C(=O)c3ccccc3)cc2)[C@@H](NC(=O)c2ccc(-c3ccccc3)cc2)c2cc(OCCCO)ccc2N1C(=O)c1ccc2ccccc2n1`: the z-score is 1.03.

As for `CCCNC(=O)OC[C@H]1O[C@H](CCON=C[C@@H](OC)[C@H](C)C=CCC(=O)OC)C=C[C@@H]1Oc1ccc(OC)cc1`, the z-score was 0.0666.

In the case of `CCOC(=O)CCN1C(=O)[C@H]2[C@H]3[C@H](O)[C@H](O)CC(=NNC(=O)OCc4ccc(OC)cc4)[C@@H]3CC[C@H]2C1=O`, the z-score is -0.212.

Take `COc1ccc(O[C@H]2C=C[C@@H](c3ccccc3)O[C@@H]2COC(=O)CCC(C)=NOC[C@@H](C)[C@H](OCc2ccccc2)C(C)C)cc1`: the z-score was -0.0801.

Consider `O=C1[C@H]2[C@H]3[C@H](O)[C@H](O)CC(=NOCc4ccccc4)[C@H]3CC[C@H]2C(=O)N1C[C@@H]1CCCO1`, for which the z-score was 0.0598.

Turning to `O=C1O[C@@H](c2ccccc2)[C@@H](c2ccccc2)N2[C@@H](c3ccc(OCCO)cc3)[C@]3(C(=O)Nc4ccc(C#CCCO)cc43)[C@@H](C(=O)N3CCCCCCC3)[C@H]12`, the z-score is 0.819.

In the case of `CCCCc1nc2c(c3c1C[C@H](C)OC3)CN(CCC(C)C)CC2`, the z-score is 1.25.

Regarding `O=C1C2=CC[C@H]3C(=O)N(Cc4ccc5c(c4)OCO5)C(=O)[C@H]3[C@H]2[C@H](O)[C@@H]2O[C@H]12`, the z-score is -0.227.

In the case of `O=C1CCCC=C1C(O)CCOCc1ccccc1` (centres undefined), the z-score is -0.43.

On to `COCCCNC(=O)[C@]1(CCC(=O)OC(C)(C)C)N=C(c2ccc(OCCCO)cc2)O[C@@H]1c1ccccc1N=[N+]=[N-]`, for which the z-score is -0.771.

On to `COC(=O)[C@@H]1CCCN1C(=O)[C@@H](C)CO`, for which the z-score was 0.0364.

On to `COc1ccc([Si](C)(C)[C@H]2[C@H](CCO)O[C@@]3(C(=O)N(Cc4cccc(NC(=O)[C@H](C)O)c4)c4ccccc43)[C@@H]2C)cc1`, for which the z-score was -2.82.

For the molecule `CCOC(=O)CCN1C(=O)[C@H]2[C@H]3[C@H](O)[C@H](O)CC(=NOC[C@@H](O)COCc4ccco4)[C@@H]3CC[C@H]2C1=O`, the z-score was 0.14.

Regarding `CC(CCN1CCCCc2nc(C)c(C)cc21)=NOC(C)CN1CCCCc2nc(C)c(C)cc21` (centres undefined), the z-score is -0.282.

On to `COCCOC(=O)N1C(=O)[C@@]2(c3cc(C#CC4(O)CCCCCC4)ccc31)[C@H](c1ccc(OCCO)cc1)N1[C@H](c3ccccc3)[C@H](c3ccccc3)OC(=O)[C@H]1[C@@H]2C(=O)NC[C@H](O)c1ccccc1`, for which the z-score was 0.358.

In the case of `CC(C)NC(=O)[C@@]1(C)c2ccccc2C(=O)N(Cc2cc(F)cc(C(F)(F)F)c2)[C@H]1c1ccc(CO)cc1`, the z-score was 0.0549.

As for `O=C1[C@H]2[C@H]3[C@H](O)[C@H](O)CC(=NO[C@@H]4O[C@H](CO)[C@@H](O)[C@H](O)[C@H]4O)[C@H]3CC[C@H]2C(=O)N1Cc1ccc2c(c1)OCO2`, the z-score is 1.26.

`O=C1[C@H]2[C@H]3[C@H](O)[C@H](O)CC(=NOCc4ccccc4)[C@H]3CC[C@H]2C(=O)N1c1cccc(Oc2ccccc2)c1`: the z-score is 0.382.

Turning to `C[C@H](c1ccccc1)N1C(=O)[C@H]2[C@@H]3C(=CC[C@H]2C1=O)C(=O)[C@H]1O[C@H]1[C@H]3O`, the z-score was -1.86.

For the molecule `Cc1cc2c(nc1C)CCCN2CC(C)ON=C1[C@H]2CCn3c(=O)n(-c4ccccc4)c(=O)n3[C@H]2[C@H](O)[C@@H]2O[C@H]12` (some centres undefined), the z-score was -0.457.

Turning to `C#CCCCON=C1C[C@@H](O)[C@@H](O)[C@@H]2[C@@H]3C(=O)N([C@@H](C)c4ccccc4)C(=O)[C@@H]3CC[C@H]12`, the z-score is -0.858.
